PI5P4Ka inh: blocks human PI5P4K alpha kinase activity; AID 652105; max response, %; 330,000 tested, 1.2% active; PI5P4Kalpha enzyme, ADP-Glo luminescence, 60 min; active compounds read low; P48426; active = max response of -50% or lower; inconclusive = between -30% and -50%; inactive = -30% or higher; also: value at the top dose of about 77 µM; % is scaled to controls: 0 for no effect and ±100 for the full control effect
Target sequence (P48426 whole entry, looked up): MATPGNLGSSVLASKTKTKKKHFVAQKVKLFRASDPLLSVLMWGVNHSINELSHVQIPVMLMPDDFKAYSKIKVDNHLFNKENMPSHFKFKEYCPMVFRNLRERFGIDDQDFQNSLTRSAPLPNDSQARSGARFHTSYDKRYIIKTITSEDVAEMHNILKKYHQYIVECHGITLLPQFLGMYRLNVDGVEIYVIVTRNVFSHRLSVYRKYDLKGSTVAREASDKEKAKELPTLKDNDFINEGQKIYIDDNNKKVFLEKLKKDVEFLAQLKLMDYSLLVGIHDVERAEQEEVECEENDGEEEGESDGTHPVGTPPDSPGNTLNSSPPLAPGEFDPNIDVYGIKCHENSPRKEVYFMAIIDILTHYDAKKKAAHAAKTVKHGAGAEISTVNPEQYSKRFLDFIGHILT
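PI5P4Kalpha ADP-Glo assay; 5 microM ATP final; 60 min RT reaction; HEPES pH 7.4/EGTA/CHAPS, 5% DMSO; controls lacking substrate or enzyme; luminescent end-point.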
PLK1 PBD block: blocks phosphopeptide binding to human PLK1 polo-box domain; 360,000 tested, 2.8% active; Potency, µM, without a hit: max response, negative = inhibition, actives largely listed as inhibitors; Plk1 PBD binding of FITC phosphopeptide, fluorescence polarization; P53350; also: potency is read from the fitted curve at half-maximal effect; series mostly up to about 57 µM; % is scaled to controls: 0 for no effect and ±100 for the full control effect; nearly all actives have a fitted effect of over 65% in size
BAZ2B block: BAZ2B (human) inhibition; AID 504333; Potency, µM (titrated, usually from 114 µM), without a hit: top-dose activity change, negative = inhibition, actives largely listed as inhibitors; 360,000 tested, 4.4% active; AlphaScreen BAZ2B-H3K14Ac peptide displacement; Q9UIF8; also: potency is read from the fitted curve at half-maximal effect; % is scaled to controls: 0 for no effect and ±100 for the full control effect; nearly all actives have a fitted effect of over 60% in size
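Protein-peptide AlphaScreen: BAZ2B 50 nM, b-H3K14Ac 50 nM, 1x PBS pH 7.4 + 0.01% Tween-20. Preincubation 30 min RT; cpd 30 min RT (top 110 uM); beads 20 min RT, light-protected.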
JMJD2A Tudor inh: JMJD2A Tudor domain (human) inhibition | AlphaScreen JMJD2A-Tudor / H3K4me3 peptide binding | O75164 | Potency, µM (top dose mostly 114 µM), for the others: at the highest dose activity change, negative = inhibition, usual class: inhibitors | 390,000 tested, 4.4% active; also: potency is read from the fitted curve at half-maximal effect; % is scaled to controls: 0 for no effect and ±100 for the full control effect; nearly all actives have a fitted effect of over 50% in size
HP1b binding inh: inhibitors of HP1-beta chromodomain binding to methylated histone tails. AID 540317. P83916. Potency, µM (highest dose often 114 µM), for the others: top-dose activity change, negative = inhibition, actives largely listed as inhibitors. 390,000 tested, 0.56% active. AlphaScreen HP1-beta / biotin-H3K9me3 peptide binding; also: potency is read from the fitted curve at half-maximal effect; nearly all actives have a fitted effect of over 70% in size
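AlphaScreen: HP1-beta (50 nM) preformed 30 min with biotin-H3(1-18)K9me3 peptide (50 nM) in PBS pH 7.4, 0.01% Tween-20. Compound added for 30 min at RT, then streptavidin donor/nickel chelate acceptor beads (10 ug/mL) for 30 min.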
G9a inh: inhibitors of human histone lysine methyltransferase G9a. Q96KQ7. G9a H3K9 monomethylation, AlphaScreen, 2 h. Potency, µM (titrated, usually from 102 µM), inactives show at the highest dose activity, negative = inhibition, most hits filed as inhibitors. 350,000 tested, 8.8% active; also: potency is read from the fitted curve at half-maximal effect; % is scaled to controls: 0 for no effect and ±100 for the full control effect; nearly all actives have a fitted effect of over 75% in size
Target sequence (Q96KQ7 913-1193 limits assumed): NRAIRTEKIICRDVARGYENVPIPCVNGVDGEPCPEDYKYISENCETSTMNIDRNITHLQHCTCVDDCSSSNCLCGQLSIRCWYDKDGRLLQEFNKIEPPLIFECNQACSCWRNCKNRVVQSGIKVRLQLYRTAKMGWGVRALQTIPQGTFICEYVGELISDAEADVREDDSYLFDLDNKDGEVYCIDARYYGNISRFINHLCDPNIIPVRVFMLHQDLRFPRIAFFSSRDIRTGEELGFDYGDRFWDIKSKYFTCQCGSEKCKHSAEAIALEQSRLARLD
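Signal arises when biotinylated H3K9 peptide, once monomethylated, bridges streptavidin donor and antibody-captured acceptor beads. Enzyme at 20 nM was preincubated 15 min with test compounds; peptide 500 nM and SAM 20 uM then reacted for 2 h.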
* hit, by the source's call; u = inconclusive; x = no result given; [ ] = remark or other dose. This is a sample that favours compounds with a hit; in the whole collection about 12% have one here. Unless noted, calls follow the shape of the dose curve; as a rule, active = well fitted curve in the direction sought with a large enough effect; inconclusive = small, poorly fitted or top-dose-only effect, or another doubt; inactive = no such curve, though single readings can be large; an effect the other way counts as inactive or inconclusive.

SMILES	PI5P4Ka inh	PLK1 PBD block	BAZ2B block	JMJD2A Tudor inh	HP1b binding inh	G9a inh
Cc1ccc(/C=N/N2CCN(C3c4ccccc4-c4ccccc43)CC2)s1	-4	-6%	-11%	-34%	-9%	79µM*
Cc1cccc(NC(=O)c2oc3ccccc3c2NC(=O)Cc2coc3cc(C)cc(C)c23)c1	x	x	-4%	-12%	21%	1%[59 µM]
CCn1c(-c2ccc(OC)c(OC)c2)n[nH]c1=S	3	-2%	0%	3.5µM*	-3%	2µM*
Cc1[nH]c2ccc(-c3n[nH]c(=S)n3Cc3ccccc3)cc2c1C	-16	-14%	u	u	9%	7.9µM*
CC1CCN(C(c2ccc(N(C)C)cc2)c2nnnn2Cc2ccc(F)cc2)CC1 (stereo not drawn)	6	2%	13µM*	u	u	-5%[0.501 µM]
O=c1[nH]c(=O)n(CCCc2ccccc2)cc1-c1ccccc1	0	0%	x	-10%	30%	x
c1ccc(CSc2ncccn2)cc1	x	u	10%	9%	19%	25µM*
CCOc1ccc(NS(=O)(=O)c2ccc3c4c(cccc24)C(=O)N3)cc1	x	x	-39%	u	-1%	-48%[59 µM]
CC1CN(C(=O)C(C)N2CCN(c3cccc(Cl)c3)CC2)CC(C)O1 (stereo not drawn)	-10	30µM*	-3%	63µM*	u	35%
N#CC1=C(N)Oc2ccc3ccc(O)cc3c2C1c1cccnc1 (stereo not drawn)	x	-10%	-4%	-8%	11%	4%[59 µM]
CCOC(=O)c1[nH]c2c(c1Cc1ccccc1OC)C(=O)CC(c1ccccc1)C2 (stereo not drawn)	x	x	0%	-18%	24%	1%[59 µM]
Cc1nn(C)c(C)c1NC(=O)c1ccc(Cl)cc1	-10	30µM*	-3%	u	-9%	16%[12.7 µM]
CCCCNS(=O)(=O)c1ccc2nc(SCC(=O)c3ccccc3OC)[nH]c2c1	x	-1%	0%	-16%	28%	35µM*
CS(=O)(=O)Nc1cccc(C2=NN(C(=O)c3cccc([N+](=O)[O-])c3)C(c3cccs3)C2)c1 (stereo not drawn)	-2	-1%	u	-23%	0%	-2%
O=C(C1CCCCCC1)N1CC[C@@H](N2CCC(O)CC2)[C@H](O)C1	-8	-13%	13%	-8%	11%	x
Cc1nc2c(C(=O)NCCC3=CCCCC3)c[nH]n2c(=O)c1Cl	x	24µM*	1%	-29%	6%	14%[59 µM]
CCC1(c2ccccc2)NC(=O)N(CC(=O)N(C)CC(=O)Nc2ccc(F)c(F)c2F)C1=O (stereo not drawn)	-2	-7%	-4%	-8%	3%	3%[0.501 µM]
NCCN(Cc1ccc(Cl)c(Cl)c1)c1ccc(Br)cn1	x	x	x	-22%	23%	x
CCOC(=O)C(C)Oc1ccc2c(-c3cccc([N+](=O)[O-])c3)cc(=O)oc2c1 (stereo not drawn)	1	-5%	-13%	-25%	6%	35µM*
CCOC(=O)c1cccc(NC(=O)c2cc(S(=O)(=O)N3CCCC3)cn2C)c1	x	x	1%	-11%	7%	1%[59 µM]
COC(=O)C1=C(C)N(CCCC(=O)O)C(=O)NC1c1cccc2ccccc12 (stereo not drawn)	-71*	-1%	x	-4%	46%	x
COC(=O)c1[nH]c(C)c(/C(O)=C2\C(=O)C(=O)N(CCN(C)C)C2c2ccc(OC)cc2)c1C (stereo not drawn)	x	x	x	x	x	-11%[59 µM]
CCOc1ccccc1CNC(=O)CCc1c(C)nn(-c2ccc(N3CCCC3)nn2)c1C	x	x	u	-17%	28%	7%[59 µM]
COc1cccc(Cn2c(SCC(=O)N(C)c3ccccc3)nc3ccccc32)c1	x	x	-17%	-10%	5%	-7%[59 µM]
Clc1ccccc1-c1cnc2sc(NCc3ccc4c(c3)OCO4)nn12	-2	-6%	x	x	x	x
SMILES	PI5P4Ka inh	PLK1 PBD block	BAZ2B block	JMJD2A Tudor inh	HP1b binding inh	G9a inh
Cc1c(C(=O)NN)nn(-c2ccc(Cl)cc2)c(=O)c1C#N	-19	-3%	-11%	-25%	6%	45µM*
COc1ccccc1CNC(=O)COc1ccccc1OC	-3	-8%	1%	5%	25%	-1%[59 µM]
CC(=O)Nc1ccn(C2OC(C(COC(C)=O)NC(=O)C3CCCN3C(=O)OC(C)(C)C)C(OC(C)=O)C2OC(C)=O)c(=O)n1 (stereo not drawn)	x	x	x	6%	40%	x
C/C(=N\NS(=O)(=O)c1ccc(C)c([N+](=O)[O-])c1)c1ccc2c(c1)OCO2	2	u	-27%	-20%	26%	45µM*
Fc1ccccc1Sc1ccccc1CNC1=NCCN1	1	-19%	-10%	u	u	7.1µM*
CCn1c(COc2cccc(OC)c2)nnc1SCC(=O)NC1CCCC1	2	7%	-2%	0%	44%	-18%
CC1CN(C(=O)N[C@@H](Cc2ccccc2)C(=O)O)CC(C)O1 (stereo partly drawn)	0	-4%	-7%	-2%	25%	56µM*
CSc1nnc(NC(=O)c2nc(S(=O)(=O)Cc3ccccc3)ncc2Cl)s1	-15	30µM*	45µM*	16µM*	-2%[57 µM]	50µM*
O=C(O)/C=C/c1cccc(B(O)O)c1	x	x	x	-6%	7%	x
CCOc1ccccc1N(CC(=O)NCCSc1ccccc1)S(=O)(=O)c1ccccc1	x	x	-7%	-11%	4%	-31%[59 µM]
COCCCNCCOCCOc1ccccc1-c1ccccc1	-16	-9%	50µM*	2.5µM*	u	u
CCCCNCCOCCOc1ccc(C)cc1Br	5	4%	u	3.5µM*	-35%	10µM*
CCN(Cc1ccccc1)C1CCN(Cc2ccccc2)CC1	-1	4%	-24%	-6%	29%	71µM*
CCN1CCN(C/C(C)=C/c2ccccc2)CC1	-3	5%	-6%	2%	23%	-25%
CCOc1ccc(CNC(=O)c2cnc3c(C)cccn3c2=O)cc1	x	x	-1%	7%	34%	4%[59 µM]
COc1ccc(NC(=S)NCc2ccc3c(c2)cc(C)n3C)cc1	-12	-15%	45µM*	50µM*	u	40µM*
Cc1ccc(N2CCN(S(=O)(=O)c3nnc(NC(=O)c4ccco4)s3)CC2)cc1	-23	-27%	-8%	-24%	42%	28µM*
COc1ccccc1CNC(=O)CSC(=S)N1CCCC1	7	u	-2%	-11%	19%	11µM*
Cc1cc(Cl)ccc1NC(=O)CN1C(=O)CSc2ccc(S(=O)(=O)N(C)C)cc21	x	x	-3%	-9%	18%	-1%[59 µM]
Cc1cccc(C(=O)NNC(=O)C2CCN(C(=O)OC(C)(C)C)CC2)c1	0	-3%	-17%	1%	17%	u

Screening data from PubChem.
